# PubChem BioAssay (NCATS)
# Records with an inconclusive call do not appear. Values without a mark were called inactive. Active and inactive are the calls of the source. Calls come from the whole dose curve; as a rule, active = well fitted inhibition curve with a large enough effect; inconclusive = small, poorly fitted or top-dose-only effect; inactive = flat fitted curve, though single readings scatter.
# Test system: CP203
# Assay: qHTS profiling for inhibitors of Plasmodium falciparum proliferation (AID 504749);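 note: 0% = DMSO vehicle and full inhibition = artemisinin control; nearly all actives have a fitted effect of over 60% in size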
# Details: P. falciparum in erythrocytes, SYBR Green DNA, 72 h; series mostly up to 28.7 µM; activity, negative = inhibition: at the top concentration
# From the text: NIH National Institute of Allergy and Infectious Diseases [NIAID] NIH Chemical Genomics Center [NCGC] MLPCN Grant: None Assay Provider: Xinzhuan Su, NIAID NCGC Assay Overview: Plasmodium falciparum is a virulent malarial parasite that kills 1-2 million people worldwide each year. Transmitted by mosquitoes, the sporozoite form of the parasite enters the blood stream to infect hepatocytes, where they become merozoites that infect red blood cells (erythrocytes). Within erythrocytes, merozoites begin a […] cycle of growth and division, after which the parasite is released to infect new red blood cells. Gametocytes, which form within erythrocytes as well, circulate in the bloodstream and are ingested by the mosquito, thereby completing the life cycle. To profile malarial isolates for differential chemical responses and to identify inhibitors of malarial growth, an assay that measures P. falciparum growth and replication within erythrocytes was employed. This assay uses a DNA binding fluorescent dye (SYBR Green) to detect parasite DNA following cell lysis. Because mature erythrocytes lack DNA, only Plasmodium-derived DNA is detected.
# NCGC Assay Protocol Summary: The SYBR Green viability assay was adapted from a method described previously (Plouffe et al., 2008). For screening 3 ul culture medium was dispensed into 1536 well black clear bottom plates (Aurora Biotechnologies) using a Multidrop Combi (Thermo Fisher Scientific Inc.), 23 nL compounds in DMSO were added by a pin tool (Kalypsys), and 5 ul of erythrocytes infected with P. falciparum (0.3% parasitemia, 2.5% hematocrit final concentration) were added. The plates were incubated at 37 C in a humidified incubator in 5% CO2 for 72 h, and 2 ul lysis buffer (20 mM Tris HCl, 10 mM EDTA, 0.16% saponin, 1.6% triton X, 10X SYBR Green I supplied as 10,000X […] by Invitrogen) was added to each well. The plates were mixed for 25 sec with gentle shaking and incubated overnight at room temperature in the dark. The following morning, fluorescence intensity at 485(14) nm excitation and 535(25) nm emission wavelengths was measured on an EnVision (Perkin Elmer) plate reader. Plate reads were normalized relative to the control inhibitor (0.29 uM artemisinin) and vehicle (DMSO) wells present on each plate and then corrected by an algorithm using vehicle-only control plates at the beginning and end of the compound plate stack.
Compound,"activity, negative = inhibition",outcome
CCN(CC)CCOC(=O)c1ccc(N)cc1,6.67% [at 12.8 µM],–
CC/C(=C(\c1ccccc1)c1ccc(OCCN(C)C)cc1)c1ccccc1,-7.11%,–
CCN(CC)C(=O)c1ccc(O)c(OC)c1,–,inactive
Clc1ccc(Cn2c(CN3CCCC3)nc3ccccc32)cc1,-15.9% [at 12.8 µM],–
CC(=O)N[C@@H](CS)C(=O)O,-1.43%,–
O=C1NC(=O)C(c2ccccc2)(c2ccccc2)N1,-0.0567%,–
COc1ccccc1N1CCN(CCCNc2cc(=O)n(C)c(=O)n2C)CC1,–,inactive
O=C(O)c1cc(-c2ccccc2)nc2ccccc12,-0.635%,–
C[C@@H](O)[C@H]1C(=O)N2C(C(=O)O)=C(S[C@@H]3CN[C@H](C(=O)N(C)C)C3)[C@H](C)[C@H]12,-7.79%,–
O=C1Nc2ccc(Cl)cc2C(C#CC2CC2)(C(F)(F)F)O1 (centres undefined),-4.8%,–
O=C1NCC2(CCN(CCc3ccccc3)CC2)O1,2.68%,–
CC(=O)c1ccc(S(=O)(=O)NC(=O)NC2CCCCC2)cc1,-2.1%,–
CCCCCN(C)CCC(O)(P(=O)(O)O)P(=O)(O)O,7.22%,–
CCN1CCC[C@H]1CNC(=O)c1cc(S(N)(=O)=O)ccc1OC,-3.03%,–
O=C(NCCN1CCOCC1)c1ccc(Cl)cc1,7.11%,–
CCN(CC)CCNC(=O)c1ccc(N)cc1,10.4%,–
NCCS,6.06%,–
CCOC(=O)O[C@]1(C(=O)OCCl)CC[C@@H]2[C@H]3CCC4=CC(=O)C=C[C@]4(C)[C@@H]3[C@@H](O)C[C@@]21C,-7.49%,–
CC(=O)CCCCn1c(=O)c2c(ncn2C)n(C)c1=O,-0.616% [at 12.8 µM],–
O=C(O)c1c(Cl)c(Cl)c(Cl)c(Cl)c1-c1c2cc(I)c(=O)c(I)c-2oc2c(I)c(O)c(I)cc12,-11.6%,–
C[N+](C)(C)CCCCCC[N+](C)(C)C,6.37%,–
Cc1cnc(C(=O)O)c[n+]1[O-],3.72%,–
COc1ccc(Cc2nccc3cc(OC)c(OC)cc23)cc1OC,-10.5% [at 12.8 µM],–
NC(N)=Nc1nc(CSCC/C(N)=N/S(N)(=O)=O)cs1,1.32%,–
O=C(O)Cc1cccc2ccccc12,1.76%,–
O=c1[nH]cnc2c1ncn2[C@H]1CC[C@@H](CO)O1,-9.76%,–
CCCCC1C(=O)N(c2ccccc2)N(c2ccccc2)C1=O,-11.2%,–
CCCNC(=O)NS(=O)(=O)c1ccc(Cl)cc1,-9.12%,–
CC1(C)O[C@H]2C[C@@H]3[C@H]4CCC5=CC(=O)C=C[C@]5(C)[C@@]4(F)[C@@H](O)C[C@]3(C)[C@]2(C(=O)CO)O1,-9.57%,–
